Results filed as inconclusive are left out. Where a call stands in place of a potency, no number is given. A number with no mark means an inactive call. Active and inactive are the calls of the source. Calls follow the shape of the dose curve; as a rule, active = well fitted curve in the direction sought with a large enough effect; inconclusive = small, poorly fitted or top-dose-only effect, or another doubt; inactive = no such curve, though single readings can be large; an effect the other way counts as inactive or inconclusive.

Test [1] is described as follows: Confirmatory screen NINDS Rhodamine qHTS for Zika virus inhibitors (AID 1347161). Also: potency is read from the fitted curve at half-maximal effect; nearly all actives have a fitted effect of over 60% in size. Conditions: purified enzyme assay, Rhodamine110 substrate fluorescence, 15 min. In short, it runs like this:
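Enzyme (25 nM, linked NS2B-NS3) was preincubated 15 min with compound in 10 mM Tris-HCl pH 8.0, 0.01% Tween 20. Rhodamine110 substrate (1.5 microM) was then added and fluorescence read at start and after 15 min.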
For orientation: qHTS replaces the single test concentration by a dilution series.

The nature of test [2]: Tertiary RLuc qRT-PCR qHTS assay for Zika virus inhibitors (AID 1347169). Also: nearly all actives have a fitted effect of over 55% in size. Also: potency is read from the fitted curve at half-maximal effect. As to activity change, negative = inhibition: top concentration of the series differs between compounds. The settings on record: infected Vero cells, reporter luminescence, 48-72 h; series mostly up to 45.9 µM. In short, it runs like this: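 Vero cells (1,000/well) infected with recombinant ZIKV-RLuc (Cambodian) at MOI 1-2 after compound addition, 48-72 hrs at 37 degrees C. Live-cell Renilla luciferase substrate added; luminescence read after 1-1.5 hrs.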
Background: Quantitative PCR measures a nucleic acid by following its amplification.

Test [3] deals with Lysine-specific demethylase 5B (Homo sapiens) (UniProt Q9UGL1). In words: Optimization screen for KDM5B Histone Demethylases FDH coupled qHTS against the LOPAC library (AID 1347166). The settings on record: KDM5B demethylation, FDH-coupled NADH fluorescence (FDH is formaldehyde dehydrogenase); series mostly up to 57.5 µM. In short, it runs like this: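 KDM5BDeltaAP (200nM final) preincubated 10 min with compound, then 12.5uM H3K4Me3, 25uM a-ketoglutarate, ascorbate, Fe(II), NAD+ and FDH added; 50mM HEPES pH 7.5, 0.01% Tween-20. NADH fluorescence (340/450 nm) change over 30 min, room temperature.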

The test system of test [4] is Zika virus NS2B-NS3 protease (linked). Put plainly: 384 well plate NINDS AMC confirmatory qHTS for Zika virus inhibitors (AID 1347163). Also: nearly all actives have a fitted effect of over 50% in size. Also: potency is read from the fitted curve at half-maximal effect.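 As to activity change, negative = inhibition: linked protease at 5 30 or 60 nM final depending on run; fluorescence of AMC released from Ac-VKTGKR-AMC peptide cleaved by the protease; top concentration of the series differs between compounds.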 Conditions: Recombinant NS2B-NS3 protease, Ac-VKTGKR-AMC fluorescence; series mostly up to 1 mM. The essentials:
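Linked NS2B-NS3 protease (final 5 nM, 30 nM or 60 nM) was preincubated with compounds (final up to 1 mM) for ~15 minutes. Ac-VKTGKR-AMC substrate (final 30 microM) then reacted for 25 minutes at room temperature in the dark. Fluorescence (ex 355/em 460 nm) was normalized to no-enzyme and no-inhibitor controls.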

The test system of test [5] is Zika virus NS2B-NS3 protease (linked construct). Put plainly: 384 well plate NINDS Rhodamine confirmatory qHTS for Zika virus inhibitors (AID 1347164). Also: potency is read from the fitted curve at half-maximal effect; nearly all actives have a fitted effect of over 65% in size. Conditions: rhodamine-110 peptide substrate fluorescence. The essentials: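 Linked NS2B-NS3 protease (final 5, 30 or 60 nM) preincubated ~15 minutes with compounds, then 10 microM Ac-LKRR-Rhodamine 110 added. Fluorescence (485/538 nm) read after 25 minutes at room temperature, normalized to no-enzyme and no-inhibitor controls.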

Test [6] in a line: Vero cells viability qHTS for Zika virus inhibitors (AID 1347167). Also: potency is read from the fitted curve at half-maximal effect. The settings on record: cytotoxicity counter-screen (Zika); series mostly up to 45.9 µM. In short, it runs like this:
(§1)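 Compounds were tested in concentration series on cells grown in DMEM containing 4% FBS. After 24 to 48 hours, cellular ATP was measured by luminescence with CellTiter Glo.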

Test [7] can be described thus: HepG2 cells viability qHTS for Zika virus inhibitors (AID 1347168). The settings on record: Zika counter-screen; series mostly up to 45.9 µM. The essentials:
as §1

The subject of test [8] is Zika virus NS2B-NS3 protease (linked construct). Put plainly: Primary screen NINDS Rhodamine qHTS for Zika virus inhibitors (AID 1347160). Also: nearly all actives have a fitted effect of over 55% in size. The settings on record: purified NS2B-NS3 protease, Rhodamine110 substrate fluorescence; series mostly up to 57.1 µM. From the text:
Avindra Nath, Ph.D., National Institute of Neurological Disorders and Stroke (NINDS), Bethesda, MD
Radhakrishnan Padmanabhan, Ph.D., Georgetown University (GU), Washington D.C.
Zika Virus causes congenital defects, including microcephaly and is associated with Guillain-Barre syndrome, eningoencephalitis and myelitis in infected adult. […] Using a target-based approach, we hope to establish a screening paradigm to uncover novel, cell-active NS2B-NS3 protease (Zika Virus) specific inhibitors from NCATS' collection of small molecules using qHTS.
Four assay panel was created to identify potential Zika Virus inhibitors. Namely, (1) GU unlinked NS2B-NS3 AMC tagged protease qHTS, (2) GU unlinked NS2B-NS3 Rhodamine tagged protease qHTS, (3) NINDS linked NS2B-NS3 AMC tagged protease qHTS, (4) NINDS linked NS2B-NS3 Rhodamine tagged protease qHTS. Active compounds were re-acquired and re-screened to confirm inhibition. Inhibitors were further screened against various confirmatory and counterscreens in dose response format.
Early Translation Branch (ETB)
National Center for Advancing Translational Sciences (NCATS), Rockville, MD
National Institute of Health (NIH), Bethesda, Maryland
For the linked assay, Nath lab (NINDS) provided the purified linked NS2B-NS3 protease which is consists of hydrophilic domain of NS2B linked to the NS3 protease domain by a flexible (-[…]-) linker. Control compound aprotinin is obtained from Thermo Scientific (#78432; Waltham, Massachusetts). Rhodamine110 substrate ([N-Cbz]-Nle-Lys-Arg-Arg-Rhod110-Arg-Arg-Lys-Nle-[N-Cbz]) was purchased from either Genscript or Bachem.
1536-well Protease (Rhodamine110 Substrate) Assay:
Briefly, 3 microL of enzyme (25 nM final concentration), in assay buffer (10 mM Tris-HCl pH 8.0 with 0.01% Tween 20) were dispensed into a 1,536-well solid-bottom black plate (Greiner Bio One, Monroe, NC). Twenty-three nL of compounds (final concentration range 7.28 nM to 114 microM) or control Aprotinin (final concentration range 3.47 nM to 114 microM) were transferred via Wako Pin-tool (Wako Automation, Richmond, VA). Samples were incubated (room temperature, protected from light) for 15 minutes followed by a 1 microL Rhodamine110 substrate addition (1.5 microM final concentration). Plates were then immediately read on a ViewLux High-throughput CCD imager (PerkinElmer, Waltham, MA) equipped with FITC fluorescence optics (480(20) nm excitation, 540(25) nm emission), then incubated (room temperature, protected from light) for 15 minutes (~15% conversion). The change in fluorescence intensity over the 15-minute reaction period was normalized against no-inhibitor and no-enzyme controls and the resulting percent inhibition data were fitted to a 4-parameter Hill equation. Aprotinin was used as intraplate control.

The nature of test [9]: OV-KATE Cancer Cell Toxicity qHTS against the NCATS CANVASS Library (AID 1347345). Conditions: OV-KATE cells viability, CellTiter-Glo luminescence, 72 h; series mostly up to 76 µM. The essentials: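 Per well, 1000 cells; exposure 72 h with compound at 11 final concentrations; readout CellTiter-Glo luminescence.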
A short description of test [10]: HPAF-II Cancer Cell Toxicity qHTS against the NCATS CANVASS Library (AID 1347346). Also: nearly all actives have a fitted effect of over 55% in size. The settings on record: HPAF-II viability, CellTiter-Glo ATP luminescence, 72 h; series mostly up to 76 µM. In short, it runs like this: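 HPAF-II cells at 1000 cells/well were treated with an 11-point concentration series for 72 hours at 37 degrees C. Viability read by CellTiter-Glo luminescence.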

Chain of Lysine-specific demethylase 5B (Homo sapiens) (Q9UGL1 whole entry, looked up): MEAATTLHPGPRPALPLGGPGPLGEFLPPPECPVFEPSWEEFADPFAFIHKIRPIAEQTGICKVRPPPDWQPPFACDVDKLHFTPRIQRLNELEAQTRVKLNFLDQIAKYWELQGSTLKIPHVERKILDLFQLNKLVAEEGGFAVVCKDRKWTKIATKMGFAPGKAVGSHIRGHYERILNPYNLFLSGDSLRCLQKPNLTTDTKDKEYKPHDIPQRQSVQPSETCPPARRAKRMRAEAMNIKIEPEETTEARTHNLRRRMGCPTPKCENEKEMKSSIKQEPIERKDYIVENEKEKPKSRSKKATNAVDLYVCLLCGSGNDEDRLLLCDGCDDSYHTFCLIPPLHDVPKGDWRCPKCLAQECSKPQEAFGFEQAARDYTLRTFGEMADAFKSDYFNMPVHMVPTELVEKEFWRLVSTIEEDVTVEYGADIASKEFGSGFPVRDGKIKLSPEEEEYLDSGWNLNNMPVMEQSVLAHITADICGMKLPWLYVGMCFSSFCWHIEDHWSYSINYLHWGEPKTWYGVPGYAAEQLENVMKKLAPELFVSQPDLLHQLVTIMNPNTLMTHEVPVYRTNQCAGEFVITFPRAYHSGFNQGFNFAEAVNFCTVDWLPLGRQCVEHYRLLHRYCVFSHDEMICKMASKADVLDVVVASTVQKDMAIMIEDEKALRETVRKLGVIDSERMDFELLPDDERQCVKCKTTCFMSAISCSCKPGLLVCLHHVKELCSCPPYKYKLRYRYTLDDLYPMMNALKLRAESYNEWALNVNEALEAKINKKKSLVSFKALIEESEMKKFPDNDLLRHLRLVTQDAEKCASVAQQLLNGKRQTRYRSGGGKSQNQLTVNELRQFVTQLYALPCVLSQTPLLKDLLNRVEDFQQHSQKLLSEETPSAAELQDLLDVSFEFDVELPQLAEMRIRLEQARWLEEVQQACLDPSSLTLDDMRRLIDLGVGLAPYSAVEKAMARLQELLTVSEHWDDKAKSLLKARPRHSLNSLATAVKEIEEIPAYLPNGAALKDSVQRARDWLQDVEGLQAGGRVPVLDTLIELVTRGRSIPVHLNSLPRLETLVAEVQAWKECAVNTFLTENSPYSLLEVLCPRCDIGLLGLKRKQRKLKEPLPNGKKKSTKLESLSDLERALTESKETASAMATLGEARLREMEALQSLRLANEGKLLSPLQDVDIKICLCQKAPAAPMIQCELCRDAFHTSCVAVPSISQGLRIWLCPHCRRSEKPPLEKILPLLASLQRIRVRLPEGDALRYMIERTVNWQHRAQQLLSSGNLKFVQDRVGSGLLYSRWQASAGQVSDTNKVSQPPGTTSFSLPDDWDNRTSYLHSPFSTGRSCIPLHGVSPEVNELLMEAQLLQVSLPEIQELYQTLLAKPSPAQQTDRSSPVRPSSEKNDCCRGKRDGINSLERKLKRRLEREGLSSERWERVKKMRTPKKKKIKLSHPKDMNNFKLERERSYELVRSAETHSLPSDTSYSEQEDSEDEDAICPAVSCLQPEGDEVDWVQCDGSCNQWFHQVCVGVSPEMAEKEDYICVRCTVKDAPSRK

In the case of `CC(=O)OCC1=C(C(=O)O)N2C(=O)[C@@H](N)[C@H]2SC1`, the Potency in [1] is 24.8 µM (active). Besides, in test [2], the Potency result is “inactive”. For `O=P1(N(CCCl)CCCl)NCCCO1` (stereo not given), the outcome in test [3] was inactive. The same measure, in the same setting: then `CN1C(=O)CCS(=O)(=O)C1c1ccc(Cl)cc1` (stereo not given), with “inactive”. Turning to `O=c1c(C2CC(c3ccc(-c4ccc(Br)cc4)cc3)Cc3ccccc32)c(O)sc2ccccc12` (stereo not given), the Potency is 2.2 µM (active) in test [1], 11.2 µM (active) in test [4] and 17.8 µM (active) in test [5]. Moreover, the Potency result in [6] is “inactive”. Also, the compound was called inactive in test [7]. `C=CCN1C[C@H](C)N([C@H](c2ccc(C(=O)N(CC)CC)cc2)c2cccc(OC)c2)C[C@H]1C`: in [8], the activity change, negative = inhibition was 6.42% [at 10.7 µM].

As to `CC(C)c1cccc(C(C)C)c1O`, in test [3], the result was inactive.

In the case of `NCCc1ccc(O)cc1`, the outcome in test [8], in test [3], in test [9] and in test [10] was inactive.

Consider `O=c1[nH]oc2c1CCNC2`, for which the call in [3] was inactive. `CC(C)N(CCC(C(N)=O)(c1ccccc1)c1ccccn1)C(C)C` (stereo not given): the call in test [8] and in [3] was inactive.

Take `C[C@]12CC[C@@H]3c4ccc(OC(=O)N(CCCl)CCCl)cc4CC[C@H]3[C@@H]1CC[C@@H]2O`: the results for the Potency in [1] and in test [5] were 1.97 µM (active) and 39.8 µM (active), respectively. Further, the Potency result in test [6] was “inactive”. The outcome in test [7] was inactive. Take `Cc1ncsc1CCCl`: in [3], the result was inactive. The same measure, in the same setting: the value for `O=C(O)CCCc1ccc(N(CCCl)CCCl)cc1` was “inactive”. As to `C[C@]12CC[C@@H]3c4ccc(OC(=O)N(CCCl)CCCl)cc4CC[C@H]3[C@@H]1CC[C@@H]2OP(=O)(O)O`, the outcome in test [8] was inactive. On to `CC(NC(C)(C)C)C(=O)c1cccc(Cl)c1` (stereo not given), for which the compound was called inactive in test [8] and in test [3].

For `O=C(CCCN1CCC2(CC1)C(=O)NCN2c1ccccc1)c1ccc(F)cc1`, in test [3], the result was inactive.

With `CCC1(c2ccc(N)cc2)CCC(=O)NC1=O` (stereo not given), the compound was called inactive in [3]. Regarding `O=C(Nc1ccc(Br)cc1)c1cc(Br)cc(Br)c1O`, the Potency in [1] is 3.12 µM (active); in test [5] it was 44.7 µM (active); in test [6], 23.4 µM (active); in test [2] it was 8.29 µM (active). Also, in test [4], the Potency entry was “inactive”. In addition, the call in [7] was inactive. Regarding `C=C(C)[C@H]1CN[C@H](C(=O)O)[C@H]1CC(=O)O`, the result in test [3] was inactive.

Consider `CC(C)(C)NCC(O)c1ccccc1Cl` (stereo not given), for which the compound was called inactive in [3]. Turning to `O=C1OC(c2ccc(O)c(S(=O)(=O)O)c2)(c2ccc(O)c(S(=O)(=O)O)c2)c2c(Br)c(Br)c(Br)c(Br)c21`, the Potency was 2.51 µM (active) in [1] and 112 µM (active) in [4]. Regarding `COc1ccc2c(c1OC)C(=O)O[C@H]2[C@@H]1c2cc3c(cc2CCN1C)OCO3`, in test [3], the outcome was inactive.

The values above are taken from PubChem BioAssay (NCATS).
